Each structure is given as a SMILES string. In all, about 16,000 compounds went through this assay and about 5,800 (36%) were called active. Another 23% or so got no clear call; they are omitted. Calls follow the shape of the dose curve; as a rule, active = well fitted curve in the direction sought with a large enough effect; inconclusive = small, poorly fitted or top-dose-only effect, or effect the other way; inactive = no such curve, though single readings can be large or run the other way. This is one part of the list.

Drawing on PubChem BioAssay AID1851 (National Center for Advancing Translational Sciences (NCATS), 2009), this text covers AC50 and activity, negative = inhibition for 68 compounds.
% is scaled to controls: 0 for no effect and ±100 for the full control effect.

In the assay the target is Cytochrome P450 2C19 (Homo sapiens) (UniProt P33261). Kind of assay: Cytochrome panel assay with activity outcomes. Particulars: recombinant CYP, pro-luciferin dealkylation, luminescence, p450-cyp2c19; series mostly up to 57.1 µM.
Sequence of Cytochrome P450 2C19 (Homo sapiens) (P33261 whole entry, looked up): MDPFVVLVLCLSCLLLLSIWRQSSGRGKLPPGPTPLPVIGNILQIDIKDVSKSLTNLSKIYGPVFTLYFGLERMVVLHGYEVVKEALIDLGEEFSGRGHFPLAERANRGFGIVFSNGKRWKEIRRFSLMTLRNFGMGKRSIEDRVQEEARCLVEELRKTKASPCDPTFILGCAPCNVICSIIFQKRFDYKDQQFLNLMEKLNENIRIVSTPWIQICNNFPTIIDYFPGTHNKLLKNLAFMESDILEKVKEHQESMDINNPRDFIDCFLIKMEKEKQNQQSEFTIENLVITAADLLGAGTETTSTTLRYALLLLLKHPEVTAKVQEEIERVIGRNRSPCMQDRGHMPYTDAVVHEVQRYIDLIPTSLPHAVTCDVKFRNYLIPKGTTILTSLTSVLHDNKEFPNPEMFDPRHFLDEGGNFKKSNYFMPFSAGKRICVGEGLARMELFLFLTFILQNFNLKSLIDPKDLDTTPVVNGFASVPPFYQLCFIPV
Usually AC50 stands for the concentration giving half of the maximal activity seen. Turning to `CC1Cc2ccccc2N1C(=O)CN1C(=O)COc2ccccc21` (stereo not drawn), the AC50 was 3.16 µM (active). In the case of `CCN(CC)S(=O)(=O)c1cc(C(=O)Nc2ccccc2C(=O)O)ccc1OC`, the AC50 result was “inactive”. Same read-out and setting: with `O=C(NC(NCc1ccccc1)C(Cl)(Cl)Cl)c1cccnc1` (stereo not drawn) the figure was 4.47 µM (active). As for `Cc1nn(C(C)(C)C)c(OC(=O)c2ccco2)c1Sc1ccccc1`, the AC50 is 7.08 µM (active). With `CCC(CC)C(=O)Nc1c2cnn(-c3ccccc3)c2nc(=O)n1-c1ccccc1`, the AC50 entry is “inactive”.

As to `CC(C)=NOCc1ccc(-c2cc(-c3ccccc3)no2)cc1`, the activity, negative = inhibition was -13.3% [at 11.4 µM] (inactive).

In the case of `c1ccc(CCNCc2ccco2)nc1`, the activity, negative = inhibition was -13.9% [at 11.4 µM] (inactive).

For the compound `CCOc1ccccc1NC(=O)C1Cc2ccccc2CN1S(C)(=O)=O` (stereo not drawn), the AC50 was 7.94 µM (active).

For `C=C(C)C1CC=C(C)/C(=N/NC(=O)c2ccc(NC(=O)c3cccc(C)c3)cc2)C1` (stereo not drawn), the AC50 is 1.41 µM (active).

Turning to `C=C1C(=O)O[C@@H]2[C@H]3O[C@]3(C)CCC=C(C)CC[C@@H]12`, the AC50 entry is “inactive”. Regarding `CCCCOC1(c2ccccc2)OC(=O)c2ccccc21` (stereo not drawn), the AC50 is 6.31 µM (active). Still for that read-out and setting: for `COc1ccccc1-c1cncnc1NCc1cccnc1` the value was 3.16 µM (active); for `COc1cc(N=c2ssnc2Cl)cc(OC)c1OC`, 1.12 µM (active). On to `Cc1ccc(S(=O)(=O)NCC(=O)N(CC(=O)NCc2ccco2)Cc2cccs2)cc1`, for which the AC50 is 14.1 µM (active). Regarding `CO[C@H]1COC(=O)[C@H](C)NC(=O)C/C=C\[C@@H](C)[C@H](OC)COC(=O)[C@@H](OCc2ccccc2)/C=C\[C@@H]1C`, the activity, negative = inhibition was 1.79% [at 11.4 µM] (inactive). For `N[C@@H](C(=O)O)c1ccc(O)c(C(=O)O)c1`, the AC50 result is “inactive”. With `Cc1cc(C)n(-c2ccc(F)cc2)c(=O)c1C(=O)O`, the AC50 entry was “inactive”.

In the case of `O=C(O)[C@@H]1[C@H](C(=O)O)[C@H]2C(=O)C=C[C@H]1N2Cc1ccccc1`, the activity, negative = inhibition is 2.25% [at 11.4 µM] (inactive). `Cc1ccccc1-c1cncnc1NCc1cccnc1`: the AC50 is 0.398 µM (active).

For the compound `CCCCCC1=C2CNC(Cc3ccccc3)(C(=O)OC)C=C2C(C)C1=O` (stereo not drawn), the AC50 is 6.31 µM (active). With `COC(=O)c1c(NC(C)=O)sc(Cc2ccccc2)c1C`, the AC50 is 4.47 µM (active). The same measure, in the same setting: with `CCCCCCCC/C=C\CCCCCCCC(=O)NCc1ccc(O)c(OC)c1` the entry was “inactive”; with `COc1ccc(N2C(=O)CC(S/C(N)=N/N=C(\C)c3cccs3)C2=O)cc1` (stereo not drawn), 7.08 µM (active); with `Nc1ccccc1S[C@@H](C[N+](=O)[O-])c1ccc2c(c1)OCO2`, 1.58 µM (active).

With `O=C(O)c1ccccc1C(=O)Nc1ccc(S(=O)(=O)Nc2nccs2)cc1`, the activity, negative = inhibition was 32.7% [at 25.6 µM] (inactive).

Take `c1cncc(-c2cncnc2NCc2cccs2)c1`: the AC50 result was “inactive”. Turning to `NC[C@@H]1O[C@H](O[C@@H]2[C@H](O[C@@H]3O[C@H](CO)[C@@H](COC[C@H]4O[C@@H](CN)[C@@H](O)[C@@H](O)[C@@H]4N)[C@@H]3O)[C@@H](O)[C@@H](N)C[C@H]2N)[C@@H](N)[C@H](O)[C@@H]1O`, the activity, negative = inhibition is 20.1% [at 25.6 µM] (inactive).

In the case of `COc1cccc(-c2ccc3ncnc(Nc4ccccc4)c3c2)c1`, the AC50 was 0.501 µM (active).

Regarding `S=C(Nc1ccc2cn[nH]c2c1)Nc1ccc2cn[nH]c2c1`, the AC50 is 1 µM (active).

As for `N[C@@](CC(=O)O)(Cc1ccccc1)C(=O)O`, the activity, negative = inhibition is 22.4% [at 11.4 µM] (inactive). For `NC(N)=Nc1nc(CCN2C(=O)c3ccccc3C2=O)cs1`, the AC50 is 2.82 µM (active).

Consider `CC(C)N1CCN(c2ccc(OC[C@@H]3CO[C@@](Cn4cncn4)(c4ccc(Cl)cc4Cl)O3)cc2)CC1`, for which the activity, negative = inhibition is 7.39% [at 25.6 µM] (inactive).

Consider `Cn1cc([N+](=O)[O-])c(C(=O)Nc2cc(Oc3cccnc3)cc([N+](=O)[O-])c2)n1`, for which the concentration at half-maximal activity (AC50) was 7.94 µM (active). On the same count and under the same terms, with `Cc1cccc(C)c1NC(=S)NC(=O)CCc1ccccc1` the figure was 3.55 µM (active); with `Cc1cc(C)nc(SCC(=O)N/N=C\c2sccc2C)n1`, 5.01 µM (active). Regarding `NCc1ccc(S(N)(=O)=O)cc1`, the AC50 entry is “inactive”. For the compound `CN(C)C(=O)c1ccc(-c2cc(N(C)Cc3ccco3)ncn2)cc1`, the AC50 result is “inactive”.

Take `CC(=O)Nc1ccc(Cc2ccc3[nH]c(=O)cc(C)c3c2)cc1`: the activity, negative = inhibition is 3.04% [at 11.4 µM] (inactive). `CC(=O)c1cccc(NC(=O)CCC2CCCC2)c1`: the AC50 was 3.55 µM (active). The same measure, in the same setting: with `COc1ccc(/C(C)=N/NC(=O)c2ccc(CSc3cccc4cccnc34)cc2)cc1OC` the figure was 2.51 µM (active); with `CC(=O)C[C@H](c1ccc([N+](=O)[O-])cc1)c1c(O)c2ccccc2oc1=O`, “inactive”. Take `O=c1c(CCc2ccccc2)nc2cnc(Oc3cccc(Cl)c3)nc2n1C[C@H]1CCCO1`: the AC50 was 20 µM (active). For `CC(=O)N1CCC2(CCCN(c3ccccc3)C2)CC1`, the AC50 was 25.1 µM (active). Regarding `Cc1nc(SCC(=O)c2cc3ccccc3oc2=O)c(C#N)c(C)c1C(=O)Nc1ccccc1`, the AC50 entry was “inactive”. Still for that read-out and setting: for `O=c1cnc2cnc(N3CCOCC3)nc2n1CCc1ccccc1` the value was 0.1 µM (active).

For `CC1=NN(c2ccccc2)C(=O)/C1=C\c1c(C)[nH]n(-c2ccccc2)c1=O`, the AC50 entry is “inactive”. The same measure, in the same setting: for `Cc1ccc(=O)n(-c2ccccc2)c1` the value was “inactive”; for `CCNc1ccc(Br)cc(C(=O)/C=C/c2ccc3c(c2)OCO3)c1=O`, 3.98 µM (active). Take `COc1ccc(NC(=O)CSc2nc3ccccc3cc2Cc2ccccc2)cc1`: the AC50 was 0.0282 µM (active).

With `Cc1cccc(Cn2cnc3c(NS(C)(=O)=O)c(C)c(C)cc32)c1`, the AC50 was 3.98 µM (active). For the compound `O=C(Cc1ccc(Cl)cc1)NNC(=O)Nc1cccc2ccccc12`, the AC50 result is “inactive”.

Take `OC[C@@H]1NC[C@@H](O)[C@H]1O`: the AC50 result was “inactive”. With `O=C(Oc1ccccc1)N1CCC2(CC1)CCN(c1ccccc1)CC2`, the AC50 entry was “inactive”.

For `COc1ccccc1CN1C(=O)c2ccncc2C1=O`, the AC50 was 14.1 µM (active). In the case of `CN(C)c1ccc(C(c2ccc(N(C)C)cc2)c2ccc([N+](=O)[O-])cc2)cc1`, the activity, negative = inhibition was -36.9% [at 11.4 µM] (inactive). On to `NCCCCCCCCCCN`, for which the AC50 entry is “inactive”. Consider `CCOC(=O)CC(=O)CSc1nnc2c(n1)[nH]c1ccccc12`, for which the AC50 was 14.1 µM (active). As to `Cc1cccc(CNc2ncncc2-c2cccc(NS(C)(=O)=O)c2)c1`, the AC50 is 6.31 µM (active). Regarding `CN(C)CCCn1cnc2cc(Cl)c(Cl)cc21`, the activity, negative = inhibition is 51.6% [at 11.4 µM] (inactive).

On to `CCN(CC)CCOC(=O)C1(C2CCCCC2)CCCCC1`, for which the AC50 result was “inactive”. Still for that read-out and setting: for `CC(C)N(CCNC(=O)C1CCC(=O)N1Cc1ccc(F)cc1)Cc1ccccc1` (stereo not drawn) the value was 2.82 µM (active); for `CS(=O)(=O)Nc1cccc(-c2nc(Nc3ccncc3)c3ccccc3n2)c1`, 5.01 µM (active); for `CCC(=O)OCC(=O)[C@@]1(OC(=O)CC)[C@H](C)C[C@@H]2[C@H]3CCC4=CC(=O)C=C[C@]4(C)[C@]3(Cl)[C@@H](O)C[C@@]21C`, “inactive”. As to `COc1ccccc1CN1CC2(CCN(S(C)(=O)=O)CC2)C1`, the AC50 result was “inactive”.

Regarding `COc1cc(/C=N/NC(=O)c2ccncc2)ccc1OC(=O)c1ccc([N+](=O)[O-])cc1`, the AC50 is 14.1 µM (active). `O=c1c2cc(Br)ccc2[nH]c(=S)n1Cc1cccnc1`: the AC50 is 1.58 µM (active).

Regarding `COc1ccc(S(=O)(=O)NCCC(=O)NCc2ccc(F)cc2)cc1`, the AC50 entry was “inactive”. The same measure, in the same setting: with `Cc1cc(C)cc(-n2nnnc2SCC(=O)Nc2nc(-c3ccc(Cl)cc3)cs2)c1` the figure was 3.55 µM (active).
